# The entries come from a sample that favours hits as a whole.
# nsP2pro primary = Primary qHTS for inhibitors of NSP2Pro chikungunya virus (CHIKV); hit rate 1.1% among 31,000; AID 1964107, 2024; Potency, µM (titrated, usually from 24.9 µM), most hits filed as inhibitors; FRET peptide cleavage, nsP2pro, fluorescence 1 h; further: nearly all actives have a fitted effect of over 60% in size
#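 Purified recombinant nsP2pro (150 nM final) in 10 mM Tris-HCl pH 8.0 with 0.01% Tween 20 was preincubated 15 min at room temperature with compound (7 concentrations, up to 25 uM). FRET peptide 2 substrate (2.5 uM final) was then added; fluorescence was read after 1 h.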
# nsP2 cell sec = Secondary cell base assay for inhibitors of NSP2Pro Chikungunya virus (CHIKV); shares compounds with nsP2pro primary; cell-based CHIKV nsP2 protease reporter assay; Potency, µM (highest dose often 51.1 µM), most hits filed as inhibitors; hit rate 10% among 450; further: nearly all actives have a fitted effect of over 70% in size
# CHIKV NSP2 FL = Selectivity profile for inhibitors of NSP2Pro chikungunya virus (CHIKV): Full length NSP2 enzyme counterscreen (CHIKV-NSP2). Full-length CHIKV NSP2 protease enzymatic counterscreen. AID 1964101, 2024. hit rate 39% among 410. Potency, µM (top dose mostly 50.7 µM), hits mostly inhibitors. shares compounds with nsP2pro primary; further: nearly all actives have a fitted effect of over 65% in size
# Furin counter = Selectivity profile for inhibitors of NSP2Pro chikungunya virus (CHIKV): Human furin counterscreen | shares compounds with nsP2pro primary | Recombinant human furin enzymatic counterscreen, fluorogenic substrate | Potency, µM (series often up to 50.6 µM), usual class: inhibitors | hit rate 6% among 410
# NS23 peptide cs = Selectivity profile for inhibitors of NSP2Pro chikungunya virus (CHIKV): Endogenous NS2/3 peptide Counterscreen | AID 1964103, 2024 | hit rate 34% among 410 | Potency, µM (titrated, usually from 51 µM), usual class: inhibitors | shares compounds with nsP2pro primary | Purified CHIKV nsP2 protease, endogenous NS2/3 peptide cleavage; further: nearly all actives have a fitted effect of over 55% in size
# Papain cs = Selectivity profile for inhibitors of NSP2Pro chikungunya virus (CHIKV): Papain Counterscreen; shares compounds with nsP2pro primary; purified papain protease activity, enzymatic inhibition; Potency, µM (titrated, usually from 51 µM), most hits filed as inhibitors; hit rate 5% among 410; AID 1964104, 2024
# Target sequence (P00784 whole entry, looked up): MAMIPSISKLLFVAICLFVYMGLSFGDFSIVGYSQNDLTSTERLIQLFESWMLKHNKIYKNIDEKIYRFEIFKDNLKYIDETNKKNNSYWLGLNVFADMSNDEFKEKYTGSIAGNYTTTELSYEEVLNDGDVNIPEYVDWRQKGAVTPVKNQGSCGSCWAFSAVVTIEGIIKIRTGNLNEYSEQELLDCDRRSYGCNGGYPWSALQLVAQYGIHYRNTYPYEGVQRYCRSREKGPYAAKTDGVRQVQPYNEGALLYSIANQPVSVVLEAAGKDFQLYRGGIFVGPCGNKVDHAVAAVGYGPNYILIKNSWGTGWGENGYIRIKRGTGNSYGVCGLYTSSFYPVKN
# nsP2pro conf qHTS = Confirmatory qHTS for inhibitors of NSP2Pro chikungunya virus (CHIKV); shares compounds with nsP2pro primary; CHIKV nsP2 protease enzymatic activity, qHTS; Potency, µM (highest dose often 25.5 µM), hits mostly inhibitors; hit rate 43% among 410; AID 1964105, 2024; further: nearly all actives have a fitted effect of over 75% in size
# HCV NS3 counter = Selectivity profile for inhibitors of NSP2Pro chikungunya virus (CHIKV): NS34A-HCV Counterscreen; shares compounds with nsP2pro primary; HCV NS3/4A protease biochemical counterscreen; Potency, µM (highest dose often 50.9 µM), usual class: inhibitors; hit rate 20% among 410; further: nearly all actives have a fitted effect of over 55% in size
# Numbers stand for hits; n = inactive; u = inconclusive; ! = not active in a repeat. The call rests on the fitted dose curve.
SMILES,nsP2pro primary,others
Fc1ccc2nc(CCC#Cc3ccccn3)cn2c1,u,nsP2 cell sec=n;CHIKV NSP2 FL=n;Furin counter=n;NS23 peptide cs=n;Papain cs=n;nsP2pro conf qHTS=n;HCV NS3 counter=n
COc1ccccc1NC(=O)Nc1ccc2ccccc2c1,n,
O=C1c2cccc(O)c2C(=O)c2c(O)cc(CO)cc21,u,nsP2 cell sec=n;CHIKV NSP2 FL=n;Furin counter=n;NS23 peptide cs=n;Papain cs=n;nsP2pro conf qHTS=n;HCV NS3 counter=n
CC(=O)OC1CC(OC2C(O)CC(OC3C(O)CC(OC4CCC5(C)C(CCC6C5CCC5(C)C(C7=CC(=O)OC7)CCC65O)C4)OC3C)OC2C)OC(C)C1O (stereo not given),n,
COc1ccc(NC(=O)C2=C(C)Nc3ncnn3C2c2ccc(C)o2)cc1 (stereo not given),n,
Cc1cccc(C(=O)Nc2ccc3ncnc(N4CCCCC4)c3c2)c1,n,
CCOc1ccc(/C=C(\C#N)C(=O)Nc2sc3c(c2C(=O)OC)C(C(=O)OC)CC3)cc1OC (stereo not given),0.85µM,nsP2 cell sec=n;CHIKV NSP2 FL=u;Furin counter=n;NS23 peptide cs=5.8µM;Papain cs=n;nsP2pro conf qHTS=4µM;HCV NS3 counter=n
CCNC(=O)N[C@@H]1C=C[C@@H](c2c(C)nn(-c3ccc(C(C)(C)C)cc3)c2C)C1,n,
CNc1nc(NCc2ccc(NS(C)(=O)=O)cc2Cl)cc(-c2ccccn2)n1,n,
O=C(Nc1cccc(C(F)(F)F)c1)c1cnn(-c2cccc(F)c2)c1C1CCNCC1,8.9µM,nsP2 cell sec=n;CHIKV NSP2 FL=12µM;Furin counter=n;NS23 peptide cs=u;Papain cs=n;nsP2pro conf qHTS=u;HCV NS3 counter=7.3µM
Cc1cccc(C(=O)Nc2ccc(N3CCC(N4CCCCC4)CC3)c(C(=O)O)c2)c1,5µM,nsP2 cell sec=n;CHIKV NSP2 FL=4.6µM;Furin counter=u;NS23 peptide cs=15µM;Papain cs=n;nsP2pro conf qHTS=7.1µM;HCV NS3 counter=2.6µM
C#CCN(C)Cc1nc(C2(O)CCN(C(=O)c3ccccc3F)CC2)cs1,n,
COC(=O)N(C)Cc1cccc(N2CCN(C(c3ccccc3)c3ccccc3)CC2)c1,n,
COc1cc(=O)n2c(c1C(=O)NCc1ccccc1Cl)CCCC2,n,
CC(C)(C)OC(=O)NCCOCCOCCOc1cccc(-n2ncc3c2CCCC3NC(=O)c2ccccn2)c1 (stereo not given),n,
COc1ccc(C)c2sc(N(Cc3cccnc3)C(=O)COc3ccccc3)nc12,n,
O=C1Nc2ccccc2/C1=C\c1ccc([N+](=O)[O-])cc1,n,
COc1ccnc(NC(=S)N2CCN(c3cccc(Cl)c3Cl)CC2)c1,n,
Cn1c(=O)oc2ccc(C(=O)N[C@H](C3CCNCC3)C3CC(O)C3)cc21 (stereo not given in full),n,
COc1cccc(Nc2cnc3ccc(-c4ccc(F)cc4)nn23)c1,n,
Oc1ccc(CNc2ccccc2C(F)(F)F)c2cccnc12,n,
COCC1CN(Cc2ccc(Br)s2)CC12CCNCC2 (stereo not given),u,nsP2 cell sec=u;CHIKV NSP2 FL=u;Furin counter=n;NS23 peptide cs=u;Papain cs=n;nsP2pro conf qHTS=u;HCV NS3 counter=u
OCCN1CCN(C(c2ccc(Cl)cc2Cl)c2sc3nc(-c4ccco4)nn3c2O)CC1 (stereo not given),n,
CCCCNC(=O)c1ccc2c(c1)ncn2-c1cccc(C)c1,n,
CC(C)CCC[C@@H](C)[C@H]1CC[C@H]2[C@@H]3CC=C4C[C@@H](OC(=O)NCCN(C)C)CC[C@]4(C)[C@H]3CC[C@]12C,n,
SMILES,nsP2pro primary,others
Cc1ccc(-c2cc(C(=O)Nc3ccccc3)c3ccccc3n2)cc1C,n,
O=C(NC1CCCCC1)N1Cc2[nH]cnc2C[C@H]1c1nc(-c2ccccc2)no1,n,
O=C(c1n[nH]c2ccccc12)N1CCC(Cc2nc(-c3ccncc3)n[nH]2)CC1,n,
O=C(O)CSc1cc(NS(=O)(=O)c2ccc(Br)cc2)c2ccccc2c1O,1µM,nsP2 cell sec=u;CHIKV NSP2 FL=4.1µM;Furin counter=n;NS23 peptide cs=1.8µM;Papain cs=18µM;nsP2pro conf qHTS=0.8µM;HCV NS3 counter=u
C/C=C/C=C/C=C/C(=O)OC1C=C2C(O)OC(=O)[C@]2(O)[C@@]2(C)CCCC(C)(C)[C@H]12 (stereo not given in full),n,
COCC1CN(C)CC12CCN(C(=O)c1cc3ccccc3[nH]1)CC2 (stereo not given),n,
O=C(Nc1ncc(-c2ccccc2)s1)c1ccc(-c2cccc([N+](=O)[O-])c2)o1,n,
Cc1ccc(-c2ccccc2CN2CCN(C(=O)Nc3ccccc3)CC2)cc1Cl,n,
Cc1nc([C@](C)(O)CO)sc1-c1cnc(N)c(O[C@H](C)c2cc(F)ccc2-n2nccn2)c1,7.85µM,nsP2 cell sec=n;CHIKV NSP2 FL=n;Furin counter=n;NS23 peptide cs=n;Papain cs=n;nsP2pro conf qHTS=n;HCV NS3 counter=n
O=c1[nH]c2ccc(S(=O)(=O)Nc3cc(Cl)ccc3O)cc2o1,n,
CCOc1cc(C)c(C(C)C)cc1S(=O)(=O)n1ccnc1CC,n,
CCCCCCCCCCCCCCCC(=O)OC1C(SC)OC(C(NC(=O)C2CC(CCC)CN2C)C(C)Cl)C(O)C1O (stereo not given),n,
Cc1noc(C)c1[S+](=O)([O-])N1CCCC1C(=O)N1CCC(c2nc3ccncc3[nH]2)CC1 (stereo not given),n,
COc1ccccc1NC(=O)C1=C(C)Nc2ncnn2C1c1ccc[nH]1 (stereo not given),8.91µM,nsP2 cell sec=n
COc1cc(C(=O)O)ccc1NC(=O)[C@@H]1N[C@@H](CC(C)(C)C)[C@](C#N)(c2ccc(Cl)cc2F)[C@H]1c1cccc(Cl)c1F,n,
Cc1ccnc(NC(=S)N2CCN(c3ncc(C(F)(F)F)cc3Cl)CC2)c1,n,
CC(c1ccc(-c2cc(N)ncn2)cc1)N1CCCCC1 (stereo not given),n,
Oc1c(C(c2ccc(Cl)cc2Cl)N2CCOCC2)sc2nc(-c3ccco3)nn12 (stereo not given),n,
COC(=O)C1=C(C)NC(C)=C(C(=O)OCC(C)=O)C1c1ccccc1[N+](=O)[O-] (stereo not given),12.4µM,
Cc1ccc(C(c2sc3nc(-c4ccco4)nn3c2O)N2CCOCC2)cc1 (stereo not given),u,nsP2 cell sec=n;CHIKV NSP2 FL=n;Furin counter=n;NS23 peptide cs=n;Papain cs=n;nsP2pro conf qHTS=n;HCV NS3 counter=n

# Assay outcomes as filed in PubChem BioAssay.
